Results reported in PubChem BioAssay AID1159580 (chemical genetic matrix, 2015).
In all, about 5,500 compounds went through this assay and about 2,000 (36%) were called active. Inconclusive results (about 18%) are left out. No stated cut-off is given here; in the data, active means normalized growth mostly below about 0.91 (no sharp cut-off); inconclusive means no clear call, values can overlap the other calls; inactive means mostly above about 0.92. The list shows a part of the results.

Experiment: chemical genetic growth profiling, strain panel (AID 1159580);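 further: tested at 20 µM; growth read once vehicle control cultures reached saturation at 30 °C; 1 = growth at the plate median or of vehicle wells; lower values mean less growth of the strain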
Conditions: growth OD

Measured: normalized growth

OC1C(O)C(O)C(O)C(O)C1O (stereo not given)
inactive: S. cerevisiae deletion strains, locus YJR075W, strain HOC1, active compounds read low 1 | S. cerevisiae deletion strains, locus YKL009W, strain mrt4, active compounds read low 0.953 | S. cerevisiae deletion strains, locus YKL068W, active compounds read low 0.973 | S. cerevisiae deletion strains, locus YKL085W, strain MDH1 (second series), active compounds read low 0.97 | S. cerevisiae deletion strains, locus YKL085W, strain MDH1, active compounds read low 0.97 | S. cerevisiae deletion strains, locus YKL160W, strain elf1, active compounds read low 1 | S. cerevisiae deletion strains, locus YKL190W, strain CNB1, active compounds read low 0.99 | S. cerevisiae deletion strains, locus YKR001C, strain vps1, active compounds read low 0.982 | S. cerevisiae deletion strains, locus YKR026C, strain gcn3, active compounds read low 0.997 | S. cerevisiae deletion strains, locus YKR091W, strain srl3, active compounds read low 0.999 | S. cerevisiae deletion strains, locus YLL001W, strain dnm1, active compounds read low 0.997 | S. cerevisiae deletion strains, locus YLL026W, active compounds read low 1 | S. cerevisiae deletion strains, locus YLL041C, strain sdh2, active compounds read low 0.996 | S. cerevisiae deletion strains, locus YLR027C, strain aat2, active compounds read low 1 | S. cerevisiae deletion strains, locus YLR039C, strain RIC1, active compounds read low 0.966 | S. cerevisiae deletion strains, locus YLR058C, strain SHM2, active compounds read low 0.982 | S. cerevisiae deletion strains, locus YLR102C, strain apc9, active compounds read low 0.994 | S. cerevisiae deletion strains, locus YLR113W, strain HOG1, active compounds read low 0.964 | S. cerevisiae deletion strains, locus YLR221C, strain rsa3, active compounds read low 1 | S. cerevisiae deletion strains, locus YLR258W, strain gsy2, active compounds read low 0.998 | S. cerevisiae deletion strains, locus YLR262C, strain YPT6 (second series), active compounds read low 1 | S. cerevisiae deletion strains, locus YLR262C, strain YPT6, active compounds read low 0.962 | S. cerevisiae deletion strains, locus YLR268W, strain sec22, active compounds read low 0.996 | S. cerevisiae deletion strains, locus YLR320W, strain mms22, active compounds read low 0.998 | S. cerevisiae deletion strains, locus YLR330W, strain CHS5, active compounds read low 0.995 | S. cerevisiae deletion strains, locus YLR342W, strain FKS1 (second series), active compounds read low 1.04 | S. cerevisiae deletion strains, locus YLR342W, strain FKS1, active compounds read low 0.995 | S. cerevisiae deletion strains, locus YLR357W, strain rsc2, active compounds read low 0.988 | S. cerevisiae deletion strains, locus YLR370C, strain arc18, active compounds read low 1 | S. cerevisiae deletion strains, locus YLR371W, strain rom2, active compounds read low 0.976 | S. cerevisiae deletion strains, locus YLR384C, strain iki3, active compounds read low 0.998 | S. cerevisiae deletion strains, locus YLR418C, strain cdc73, active compounds read low 0.979 | S. cerevisiae deletion strains, locus YML016C, strain PPZ1, active compounds read low 0.996 | S. cerevisiae deletion strains, locus YML032C, strain rad52, active compounds read low 0.981 | S. cerevisiae deletion strains, locus YML120C, strain ndi1, active compounds read low 1.01 | S. cerevisiae deletion strains, locus YML124C, strain tub3, active compounds read low 0.985 | S. cerevisiae deletion strains, locus YMR058W, strain fet3, active compounds read low 1 | S. cerevisiae deletion strains, locus YMR078C, strain ctf18, active compounds read low 0.982 | S. cerevisiae deletion strains, locus YMR125W, strain sto1, active compounds read low 0.991 | S. cerevisiae deletion strains, locus YMR129W, active compounds read low 0.997 | S. cerevisiae deletion strains, locus YMR205C, strain PFK2, active compounds read low 0.996 | S. cerevisiae deletion strains, locus YMR223W, strain ubp8, active compounds read low 1.02 | S. cerevisiae deletion strains, locus YMR231W, strain pep5, active compounds read low 1 | S. cerevisiae deletion strains, locus YMR263W, strain SAP30, active compounds read low 0.99 | S. cerevisiae deletion strains, locus YMR307W, strain GAS1, active compounds read low 1.03 | S. cerevisiae deletion strains, locus YNL067W, strain RPL9B, active compounds read low 0.965 | S. cerevisiae deletion strains, locus YNL071W, strain lat1, active compounds read low 1 | S. cerevisiae deletion strains, locus YNL153C, strain GIM3, active compounds read low 0.972 | S. cerevisiae deletion strains, locus YNL183C, strain NPR1, active compounds read low 0.984 | S. cerevisiae deletion strains, locus YNL209W, strain ssb2, active compounds read low 0.997 | S. cerevisiae deletion strains, locus YNL233W, strain BNI4, active compounds read low 0.996 | S. cerevisiae deletion strains, locus YNL248C, strain rpa49, active compounds read low 0.99 | S. cerevisiae deletion strains, locus YNL250W, strain rad50, active compounds read low 0.979 | S. cerevisiae deletion strains, locus YNL271C, strain bni1, active compounds read low 0.984 | S. cerevisiae deletion strains, locus YNL298W, strain CLA4, active compounds read low 0.991 | S. cerevisiae deletion strains, locus YNL307C, strain MCK1, active compounds read low 0.984 | S. cerevisiae deletion strains, locus YNL322C, strain KRE1 (second series), active compounds read low 1 | S. cerevisiae deletion strains, locus YNL322C, strain KRE1, active compounds read low 0.993 | S. cerevisiae deletion strains, locus YNR049C, strain mso1, active compounds read low 1 | S. cerevisiae deletion strains, locus YNR052C, strain pop2, active compounds read low 0.989 | S. cerevisiae deletion strains, locus YOL006C, strain TOP1, active compounds read low 0.938 | S. cerevisiae deletion strains, locus YOL012C, strain htz1 1.04 | S. cerevisiae deletion strains, locus YOL147C, strain pex11, active compounds read low 0.994 | S. cerevisiae deletion strains, locus YOR001W, strain rrp6, active compounds read low 1.01 | S. cerevisiae deletion strains, locus YOR061W, strain CKA2, active compounds read low 0.974 | S. cerevisiae deletion strains, locus YOR069W, strain VPS5, active compounds read low 0.997 | S. cerevisiae deletion strains, locus YOR070C, strain gyp1, active compounds read low 1 | S. cerevisiae deletion strains, locus YOR080W, strain dia2, active compounds read low 0.993 | S. cerevisiae deletion strains, locus YOR083W, strain WHI5, active compounds read low 1 | S. cerevisiae deletion strains, locus YOR106W, strain vam3, active compounds read low 1 | S. cerevisiae deletion strains, locus YOR136W, strain idh2, active compounds read low 0.984 | S. cerevisiae deletion strains, locus YOR144C, strain elg1, active compounds read low 0.987 | S. cerevisiae deletion strains, locus YOR184W, strain ser1, active compounds read low 0.996 | S. cerevisiae deletion strains, locus YOR231W, strain MKK1, active compounds read low 0.995 | S. cerevisiae deletion strains, locus YOR265W, strain rbl2, active compounds read low 1 | S. cerevisiae deletion strains, locus YOR270C, strain vph1, active compounds read low 1 | S. cerevisiae deletion strains, locus YOR290C, strain snf2, active compounds read low 0.996 | S. cerevisiae deletion strains, locus YOR316C, strain cot1, active compounds read low 0.979 | S. cerevisiae deletion strains, locus YPL051W, strain arl3, active compounds read low 1.01 | S. cerevisiae deletion strains, locus YPL055C, strain LGE1, active compounds read low 0.966 | S. cerevisiae deletion strains, locus YPL078C, strain atp4, active compounds read low 1 | S. cerevisiae deletion strains, locus YPL106C, strain sse1, active compounds read low 1 | S. cerevisiae deletion strains, locus YPL240C, strain hsp82, active compounds read low 0.995 | S. cerevisiae deletion strains, locus YPL256C, strain CLN2, active compounds read low 0.961 | S. cerevisiae deletion strains, locus YPR119W, strain clb2, active compounds read low 0.993 | S. cerevisiae deletion strains, locus YPR141C, strain kar3, active compounds read low 0.929 | S. cerevisiae deletion strains, locus YPR163C, strain tif3, active compounds read low 0.991 | S. cerevisiae deletion strains, locus YPR167C, strain met16, active compounds read low 0.985 | S. cerevisiae deletion strains, strain wtn01, active compounds read low 0.993 | S. cerevisiae strains, strain wild type, active compounds read low 0.994
